High-throughput results from PubChem.
FLuc modulator: firefly luciferase modulation, counter-screen for miR-21 project. P08659. purified FLuc, Km substrates, luminescence inhibition. Potency, µM (doses to about 57.5 µM), usual class: inhibitors. actives 6.9% (n = 360,000). AID 588342; note: nearly all actives have a fitted effect of over 55% in size
Target sequence (P08659 whole entry, looked up): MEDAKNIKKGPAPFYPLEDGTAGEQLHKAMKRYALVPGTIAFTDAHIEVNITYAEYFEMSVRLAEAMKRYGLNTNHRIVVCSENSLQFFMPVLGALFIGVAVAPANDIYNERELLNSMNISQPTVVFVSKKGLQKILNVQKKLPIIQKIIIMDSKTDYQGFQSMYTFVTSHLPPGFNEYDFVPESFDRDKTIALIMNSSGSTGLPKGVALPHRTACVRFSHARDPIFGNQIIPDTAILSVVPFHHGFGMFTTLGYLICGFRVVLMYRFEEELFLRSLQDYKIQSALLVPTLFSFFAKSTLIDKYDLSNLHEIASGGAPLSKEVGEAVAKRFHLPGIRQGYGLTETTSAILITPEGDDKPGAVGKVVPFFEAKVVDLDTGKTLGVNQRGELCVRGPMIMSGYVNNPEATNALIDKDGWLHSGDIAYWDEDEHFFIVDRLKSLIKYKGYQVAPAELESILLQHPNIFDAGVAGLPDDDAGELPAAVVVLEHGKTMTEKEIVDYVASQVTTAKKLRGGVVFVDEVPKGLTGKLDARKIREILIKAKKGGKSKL
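Purified P. pyralis luciferase (10nM final) with 10uM D-luciferin and 10uM ATP (Km levels) in 50mM Tris acetate pH 7.5, 10mM Mg acetate, 0.01% Tween-20, 0.05% BSA; qHTS 6-point titration, ~60 µM downward; luminescence read.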
ELG1 genotox: induces genotoxicity in HEK293T cells with luciferase-tagged ELG1. HEK293T ELG1-luciferase reporter, luminescence, 16 h. Potency, µM (series often up to 46 µM), actives largely listed as activators. actives 1.3% (n = 330,000); note: nearly all actives have a fitted effect of over 60% in size
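After overnight (16 hr) compound treatment at 37 °C, ELG1-luciferase HEK293T cells were lysed with ONE-Glo; luminescence quantified 30 min later at room temperature.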
Rab9 prom act: activators of Rab9 promoter; Huh7 Rab9 promoter-luciferase reporter, luminescence, 24 h; Potency, µM (top dose mostly 9.22 µM), most hits filed as activators; actives 2.8% (n = 320,000); note: nearly all actives have a fitted effect of over 60% in size
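Cells were plated at 1500 per well in reduced-serum medium with 10% FBS and left 2 h. Compound in DMSO was then added for 24 h at 37 °C. Reporter signal was read by luminescence after 10 min with luciferase detection reagent.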
NPC1 prom act: NPC1 promoter activation; Huh7 NPC1 promoter luciferase reporter, 24 h; Potency, µM (top dose mostly 9.22 µM), usual class: activators; actives 2.4% (n = 320,000); note: nearly all actives have a fitted effect of over 60% in size
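Compounds in DMSO were transferred onto Huh7 NPC1-luciferase reporter cells pre-incubated 2 h; after 24 h at 37 °C, Amplite reagent was dispensed and luminescence recorded 10 min later.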
SMN2 splice enh: SMN2 splice variant enhancement. actives 2.8% (n = 210,000). Potency, µM (doses to about 46.1 µM), hits mostly activators. HEK293 SMN2-luciferase splicing reporter, luminescence, 30-36 h; note: nearly all actives have a fitted effect of over 55% in size
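HEK293 cells carry an SMN2 […]–luciferase reporter in which exon 7 inclusion puts luciferase in frame. Cells were plated 10-12 h before compound addition, then incubated 30-36 h at 37C. ONE-Glo luminescence was read; sodium butyrate at 4.5 mM final served as control.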
ELG1 repair inh: ELG1-dependent DNA repair inhibition; HEK293T ELG1-luciferase reporter, luminescence, 16 h; DNA damage induced by 5-fluorouridine; Potency, µM (top dose mostly 46.1 µM), most hits filed as inhibitors; actives 2.3% (n = 330,000); AID 504467; note: nearly all actives have a fitted effect of over 55% in size
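Luminescence from the luciferase reporter, measured 30 min after ONE-Glo reagent at room temperature, was the read-out. Beforehand, 2,000 cells per well were exposed for 16 hr at 37 °C to 5-fluorouridine together with compound or vehicle.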
Hits are given with their value; - = inactive; ? = inconclusive; . = no result given. This is a sample that favours compounds with a hit; in the whole collection about 9.2% have one here. Calls come from the whole dose curve; as a rule, active = well fitted curve in the direction sought with a large enough effect; inconclusive = small, poorly fitted or top-dose-only effect, or another doubt; inactive = no such curve, though single readings can be large; an effect the other way counts as inactive or inconclusive.

SMILES	FLuc modulator	ELG1 genotox	Rab9 prom act	NPC1 prom act	SMN2 splice enh	ELG1 repair inh
Cc1cc2cc(CN(Cc3ccc4c(c3)OCO4)C(=O)c3cnccn3)c3nnnn3c2cc1C	-	-	-	-	-	16.4µM
COc1ccc(OCCN2C(=O)c3ccccc3C2=O)cc1	?	-	?	-	-	?
CCOC(=O)c1ccc2c(c1)N(Cc1ccccc1C)C(=O)c1ccccc1S2=O (stereo not drawn)	-	-	-	-	-	16.4µM
CC(C)(C)c1cc(C(=O)N2CCc3ccccc3C2)ccn1	-	-	-	-	.	-
Cc1cc(C)n(CCN(C)C(=O)CCc2nnc(CCC3CCCCC3)o2)n1	15.1µM	?	?	?	.	?
CC(C)(C)C1CCc2c(C(=O)NNC(=O)/C=C/C(=O)O)csc2C1 (stereo not drawn)	24µM	-	-	-	-	-
COC(=O)c1ccc(NC(=S)Nc2ccccc2)cc1	?	?	-	-	-	-
O=C(Nc1cccc([N+](=O)[O-])c1)C(=O)N1CCCCC1	?	?	1.26µM	?	17.8µM	?
Cc1ccc(-n2ncc3c(=O)n(CC(=O)OCc4ccccc4)cnc32)cc1	?	-	-	-	-	?
CCN(Cc1ccccc1)S(=O)(=O)c1ccc(C(=O)Nc2nnc(C3CC3)o2)cc1	-	-	-	-	-	12µM
COc1cc(OC)cc(C(=O)NCC(=O)NCc2ccccn2)c1	.	-	.	.	.	-
Cc1cc(C)c(S(=O)(=O)N2CCN(C(=O)c3ccc4c(c3)OCO4)CC2)c(C)c1	-	-	-	-	.	-
Cc1cccc(C(=O)Nc2ccc3c(c2)nc(C)n3C)c1	3.01µM	?	0.316µM	0.398µM	.	?
NC(=O)C1CCN(c2nc(-c3cc4ccccc4o3)cs2)CC1	11µM	-	?	?	.	?
CCN(CC)S(=O)(=O)c1ccc(NC(=O)CCNC(=O)c2ccccc2)cc1	-	-	-	-	.	-
CC(=O)N(C)c1ccc(N=NC2C(=O)N(C(N)=S)N=C2C)cc1 (stereo not drawn)	3.01µM	?	-	0.501µM	.	?
CCCn1c(-c2cccnc2Cl)nc2cc(Cl)c(Cl)cc21	-	-	-	-	-	-
COc1cccc(/C=C2\SC(=S)N(CCC(=O)Nc3ccc(O)cc3)C2=O)c1	?	?	-	-	.	?
CCN(CC)S(=O)(=O)c1ccc2c(c1)N(CC(=O)N1CCN(c3cccc(C(F)(F)F)c3)CC1)C(=O)CO2	-	.	.	.	.	.
Oc1cc(Nc2ccncc2)cc2cccnc12	-	-	-	-	.	-
COc1ccc(OC(=O)c2ccc(Cl)cc2)c(C(C)=O)c1	?	-	-	-	.	?
Cc1cc(C)cc(N2C(=O)CSC23C(=O)N(CC(=O)Nc2ccc(F)cc2F)c2ccccc23)c1 (stereo not drawn)	-	.	.	.	.	.
O=[N+]([O-])c1ccccc1N/N=C/c1cccc(O)c1O	1.5µM	10µM	-	3.5µM	.	?
O=C(NCCCn1ccnc1)c1ccc(Br)s1	-	-	-	-	.	-
CCCn1nc2cc(C(=O)NCCc3cccs3)ccc2c1OCC	?	-	?	?	15.8µM	?
SMILES	FLuc modulator	ELG1 genotox	Rab9 prom act	NPC1 prom act	SMN2 splice enh	ELG1 repair inh
CC1=[N+](C)c2ccc3ccccc3c2C1(C)C	-	-	-	-	-	-
CCc1ccc(NC(=O)Nc2ccc3c(c2)CCC3)cc1	-	?	?	?	.	?
Cn1cnc(S(=O)(=O)N2CCCC(C(=O)Nc3ccc(OC(F)(F)F)cc3)C2)c1 (stereo not drawn)	-	.	.	.	.	.
CCN1C(=O)c2ccc(C(=O)Nc3ncc(C)s3)cc2C1=O	1.7µM	?	?	-	-	?
CCCOc1ccc(CNC(=O)Cn2cc3c(n2)-c2c(oc(C(=O)N4CCOCC4)c2C)CC3)cc1	-	.	.	.	.	.
C=CCn1cccc(C(=O)Nc2ccc(Cl)cc2)c1=O	16.9µM	?	?	?	.	?
COc1ccc(/C=C2\SC(=S)N(CCC(=O)NCCCn3ccnc3)C2=O)cc1	19µM	-	-	-	.	-
COc1ccc(-c2cccc(NC(=O)c3ccco3)c2)nn1	-	-	-	-	.	?
C[C@H](CO)N1C[C@H](C)[C@@H](CN(C)C(=O)Nc2ccc3c(c2)OCO3)Oc2c(NC(=O)Nc3ccccc3)cccc2C1=O	.	-	.	.	.	6.51µM
CS(=O)(=O)Cc1ccc(C(=O)Nc2cccc(-c3nc4ccccc4[nH]3)c2)cc1	13µM	-	-	-	.	?
COc1cccc(C(=O)OCC(=O)c2c[nH]c3ccccc23)c1OC	9.5µM	-	?	-	.	?
CCOc1ccc(/C=C2\CCc3ccccc3C2=O)cc1	0.301µM	?	1.12µM	2.82µM	.	?
COc1ccccc1NC(=O)c1ccc(NC(=O)CN(C)Cc2ccccc2F)cc1	-	-	-	-	-	?
O=C(COCc1cc(-c2ccc(F)cc2)on1)Nc1cc(Cl)ccc1O	-	.	.	.	-	.
Cc1ccc(CN2CCN(CCC(C)C)C(CCO)C2)s1 (stereo not drawn)	-	-	-	-	.	-
O=C(OCC(=O)N1CCOCC1)c1ccc(F)cc1Cl	-	-	-	-	.	?
Cc1ccc(C(=O)OCC(=O)c2ccc(Cl)s2)s1	2.7µM	?	-	-	.	?
CN(C)c1nc(-c2ccc([N+](=O)[O-])cc2)cs1	12µM	12µM	?	-	-	?
N#CC1=C(N)c2ccccc2CC12CCCCC2	-	-	-	-	-	-
O=c1oc2ccccc2n1CCn1c2ccccc2c2nc3ccccc3nc21	-	-	-	-	-	?
Cc1ccc(Cn2c(/C=C/c3ccco3)nc3ccccc32)cc1	11µM	?	?	?	.	?
CCOc1ccc(C(=O)Nc2cc(C)on2)cc1OCC	-	-	-	-	-	-
COc1cccc(CN2CCc3nc(Nc4ccc5c(c4)OCCO5)ncc3C2)c1	23.9µM	.	.	.	.	.
COC(=O)c1ccc(C23CC2(C(NP(=O)(c2ccccc2)c2ccccc2)c2ccccc2)C3)cc1 (stereo not drawn)	.	.	.	.	-	.
Cc1ccc(-c2c(C)sc(=NC(=O)c3ccco3)n2C)cc1	0.953µM	-	2.51µM	1.58µM	?	?
CC(C)[C@H](NS(=O)(=O)c1ccccc1F)C(=O)NC1CCCCC1	.	-	.	.	.	5.2µM
Cc1ccc(N=Cc2c(O)[nH]c3ccccc23)c([N+](=O)[O-])c1	?	?	0.56µM	?	-	?
Cc1cccc(C(=O)NCC(=O)OCc2cc(=O)n3nc(C4CC4)sc3n2)c1	-	.	.	.	.	.
CCOc1ccc2c(c1)c(=O)c(S(=O)(=O)c1ccc(CC)cc1)cn2Cc1cccc(Cl)c1	-	.	.	.	-	.
